From PubChem BioAssay
Hits are enriched below; roughly 3.9% of the tested compounds scored in any of these assays.
HIF-2a inh = inhibitors of HIF-2a | 360,000 compounds, 0.72% hits | 786-0 RCC cells HIF-2a reporter, luciferase luminescence, overnight | inhibition, % at 18.8 µM;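 active means inhibition of the luminescence signal of 40% or more relative to plate controls, in a single-dose primary screen at 18.75 µM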
TROY signal inh = inhibitors of TROY-dependent NF-kB signaling. inhibition, % at 10 µM. 360,000 compounds, 0.98% hits. Q293 LMP1-TROYcd NF-kB luciferase reporter, 4 h;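 active means compounds whose plate-normalised and pattern-corrected inhibition of the luciferase reporter signal at the single screening dose is 50% or more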
C8 TRAIL sens = caspase-8 TRAIL sensitization; NB7+C8 cells + TRAIL, ATPlite viability luminescence; inhibition (viability loss, TRAIL sensitization), % at 10 µM; 360,000 compounds, 1% hits;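 active means compounds causing at least 50% loss of cell viability in the single-dose screen, relative to plate controls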
HSP90 refold inh = HSP90 refolding inhibition in rabbit reticulocyte lysate | luciferase refolding luminescence, 3 h | 290,000 compounds, 0.91% hits | inhibition, % at 5.6 µM;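 active means inhibition above the screen-wide mean plus 3 SD, computed separately per campaign, cut at about 16% in these data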;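 further: 0% = DMSO wells and 100% = 60 µM geldanamycin wells; inhibitors lower the luminescence because luciferase stays unfolded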
aSyn UTR inh = 5' untranslated region of α-synuclein, MLPCN primary screen. alpha-synuclein 5'UTR reporter, inhibitor activity. inhibition, % (tested at 7.5 µM). 300,000 compounds, 0.82% hits. AID 1813; in the data active means inhibition above about 60%;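 further: H4 neuroglioblastoma cells stably carrying SNCA 5'UTR luciferase fusion; 0% = DMSO wells and 100% = positive control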
TWEAK Fn14 block = blocks TWEAK-Fn14 interaction in a reporter cell assay; TWEAK-stimulated Fn14 reporter cells, luciferase luminescence, 8 h; inhibition, % at 10 µM; 360,000 compounds, 2% hits; in the data active means inhibition above about 50%
* hit, by the source's call; ? = inconclusive; / = no result shown.

SMILES	HIF-2a inh	TROY signal inh	C8 TRAIL sens	HSP90 refold inh	aSyn UTR inh	TWEAK Fn14 block
O=C(Nc1ccccc1Cl)c1cc(C2CCCN(C(=O)c3ccccc3)C2)on1 (configuration not stated)	-30	-13	3	/	/	-6
CCCN1C(=O)/C(=C/c2ccc3c(c2)OCO3)NC1=S	-5	35	-13	2	14	-1
CN[C@H]1CCc2cc(OC)c(OC)c(OC)c2-c2ccc(OC)c(=O)cc21	19	23	16	/	90*	23
COc1cccc(-c2cnc3c(NC=O)cc(-c4cccc(NC(C)=O)c4)cn23)c1	-25	61*	15	/	/	30
O=C(COC(=O)/C=C/c1ccc(F)cc1)NC1CCS(=O)(=O)C1 (configuration not stated)	8	2	1	/	/	3
COc1ccc2c(C(=O)CCl)c[nH]c2c1	-32	4	12	0	14	53*
COc1ccc2nc(NC(=O)c3cccc(OCc4c(C)noc4C)c3)sc2c1	-177	35	39	1	-57	52*
O=C(NNc1nc(-c2ccccc2)cs1)c1cccs1	-84	-5	-3	10	-3	-1
COc1ccccc1NS(=O)(=O)c1cccc(C(=O)NC2CCN(Cc3ccccc3)CC2)c1	7	22	22	/	83*	33
Nc1c(-c2ccccc2)cnc2cc(-c3ccccc3)nn12	-305	-42	65*	-2	-121	20
CC1=C/C(=N\OS(=O)(=O)c2ccccc2)C(C(C)C)=CC1=O	29	14	-17	-2	/	49
NC1=NN=C(c2ccc3c(c2)OCCO3)CS1	-20	45	47	2	?	58*
CCOC(=O)[C@]12CCC=C1N(Cc1cccc3ccccc13)C(=O)[C@H](CC(=O)NCc1ccc(OC)c(OC)c1)C2	-29	34	30	/	/	61*
Fc1ccccc1C1CC(c2ccco2)=Nc2ccccc2S1 (configuration not stated)	-193	43	-45	13	-60	53*
COc1ccc2nc(NC(=O)c3cccc(N4C(=O)CCC4=O)c3)sc2c1	-48	-40	58*	/	/	7
O=C1ON=C(c2ccccc2)/C1=C/c1ccc(O)c(O)c1	41*	-44	23	-6	-24	2
Cc1ccc(S(=O)(=O)/N=C2\C=C(NS(=O)(=O)c3ccccc3)C(=O)c3ccccc32)c(C)c1	-5	21	2	/	/	-19
CC(=O)[C@@]1(O)Cc2c(O)c3c(c(O)c2[C@H](O[C@H]2C[C@H](N)[C@H](O)[C@H](C)O2)C1)C(=O)c1ccccc1C3=O	38	66*	82*	/	/	95*
O=C(/C=C/[C@H]1O[C@@H](n2ccc(=O)[nH]c2=O)[C@H](O)[C@@H]1O)N1CCN(CCc2ccccc2)CC1	9	-9	1	/	/	3
C[C@H](CO)N1C[C@H](C)[C@@H](CN(C)S(=O)(=O)c2ccc(-n3cccn3)cc2)OCc2cnnn2CCCC1=O	4	-2	-2	/	/	-6
O=C1N(c2ccccc2)c2ccccc2[C@]12C[C@H](O)CO2	7	/	-8	/	/	/
O=S1(=O)CC(N2CCCC2)CN1Cc1cn(Cc2ccccc2)nn1 (configuration not stated)	-3	2	-13	/	/	-4
Cn1cnc(S(=O)(=O)N2CCCCC2c2cc(C(=O)NCc3ccc(Cl)c(Cl)c3)no2)c1 (configuration not stated)	18	5	-7	/	/	3
COc1cccc(NC(=O)CSc2nnc(-c3cc(C)n(-c4ccccc4)c3C)o2)c1	42*	36	13	7	-23	89*
Cc1cc2c(cc1C)C(c1ccccc1OC(C)C)CC(=O)N2 (configuration not stated)	25	0	26	5	-12	0
SMILES	HIF-2a inh	TROY signal inh	C8 TRAIL sens	HSP90 refold inh	aSyn UTR inh	TWEAK Fn14 block
O=C1NC[C@@H](CCCCN2C[C@H](Cc3ccccc3)N(CCc3ccccc3)C(=O)C2=O)N(CCc2ccccc2)C1=O	4	-2	9	/	/	23
COc1ccc(C(=O)NC2=NCCS2)cc1	-156	-28	4	1	-91	5
COc1ccc2cc(-c3cc(C(=O)OCC(=O)NC4CCS(=O)(=O)C4)c4ccccc4n3)ccc2c1 (configuration not stated)	-141	-64	92*	12	54	0
CC1(C)CC(=O)c2c(nc(SCC(=O)Nc3nsc(-c4ccccc4)n3)c(C#N)c2-c2ccccc2)C1	29	-2	3	-1	74*	43
O=c1c(Cl)nc2cc(Cl)ccc2n1CCNc1ncc(C(F)(F)F)cc1Cl	18	16	-1	0	110*	-13
CC1=CC(C)(C)N(S(=O)(=O)c2ccc(F)cc2)c2ccccc21	16	-9	1	2	-16	8
Cn1nc(-c2ccc(N3CCOCC3)c(NS(=O)(=O)c3ccc(Cl)cc3)c2)c2ccccc2c1=O	14	/	-2	0	/	61*
COC(=O)Cc1ccc(NC(=O)c2ccccc2Cl)cc1	-20	-19	24	-1	28	19
COc1cc(NC(=O)Cn2c([N+](=O)[O-])cnc2C)c(OC)cc1Cl	10	14	-8	-5	7	0
